Reference: PubChem BioAssay (NCI)
About 79,000 compounds went through this panel and 15% of them were active in at least one assay; those are over-represented in the sample as a whole. The source made the active and inactive calls. Cut-off read from the data, not from the text of the source: active = growth inhibition above about 70%; inactive = the rest.

How the values were obtained:
[1] = NCI Yeast Anticancer Drug Screen. Data for the rad52 strain (AID 147);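 note: 0% = growth of vehicle-treated control cultures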; conditions: S. cerevisiae rad52 mutant growth inhibition, active compounds read high
Outline: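 Inhibition of yeast growth, referenced to vehicle controls, was the measured output for a strain with defective DNA damage repair.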

[2] = NCI Yeast Anticancer Drug Screen. Data for the wt1 strain (AID 149);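 note: 0% = growth of vehicle-treated wt1 cultures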; conditions: S. cerevisiae wt1 strain (SPY 50644) growth inhibition, active compounds read high
Outline: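 Using yeast strain wt1, compound-induced growth inhibition was determined against vehicle-treated cultures.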

[3] = NCI Yeast Anticancer Drug Screen. Data for the rad50EPP+ strain (AID 151);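 note: 0% = growth of vehicle-treated control cultures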; conditions: S. cerevisiae rad50 mutant strain, active compounds read high
Outline: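 Genetically defined yeast (rad50EPP+, DNA damage repair alteration) is grown with compound, and inhibition of growth is expressed relative to vehicle-treated controls.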

[4] = NCI Yeast Anticancer Drug Screen. Data for the rad50 strain (AID 155);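 note: 0% = growth of vehicle-only cultures of the same strain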; conditions: S. cerevisiae rad50 strain growth inhibition, active compounds read high
Outline: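 Relative growth inhibition (compound vs vehicle) was measured in yeast with a defined repair-gene alteration.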

[5] = NCI Yeast Anticancer Drug Screen. Data for the mec2-1 strain (AID 157); conditions: S. cerevisiae mec2-1 strain, active compounds read high
Outline: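 Each compound was tested on mec2-1 yeast, a strain altered in DNA damage repair or cell cycle control. Growth inhibition is reported relative to vehicle.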

[6] = NCI Yeast Anticancer Drug Screen. Data for the rad14 strain (AID 159);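 note: 0% = growth of vehicle-treated control cultures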; conditions: S. cerevisiae rad14 strain growth inhibition, active compounds read high
Outline: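 Screen for anticancer potential: a yeast strain altered in DNA damage repair is grown with compound, and reduced growth is quantified against vehicle controls.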

[7] = NCI Yeast Anticancer Drug Screen. Data for the sgs1 mgt1 strain (AID 161);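 note: 0% = growth of cultures given vehicle only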; conditions: S. cerevisiae sgs1 mgt1 strain, active compounds read high
Outline: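 Genetically altered yeast, compound exposure, growth inhibition relative to vehicle.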

[8] = NCI Yeast Anticancer Drug Screen. Data for the CLN2oe strain (AID 163);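 note: 0% = growth of vehicle-only control cultures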; conditions: S. cerevisiae CLN2oe strain, active compounds read high
Outline: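 First, the altered yeast strain was treated with each compound; second, its growth was measured; finally, inhibition was derived by comparison with vehicle controls.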

[9] = NCI Yeast Anticancer Drug Screen. Data for the cln2 rad14 strain (AID 165);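 note: 0% = growth equal to vehicle treated cultures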; conditions: S. cerevisiae cln2 rad14 strain, active compounds read high
Outline: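 Test compounds were added to cln2 rad14 yeast cultures; inhibition of growth was then determined by comparison with vehicle treatment.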

[10] = NCI Yeast Anticancer Drug Screen. Data for the bub3 strain (AID 167); conditions: S. cerevisiae bub3 mutant strain, active compounds read high
Outline: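 Screening used yeast with an engineered genetic alteration affecting cell cycle control. Compound-exposed cultures were compared with vehicle cultures, and reduced growth was taken as inhibition.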

[11] = NCI Yeast Anticancer Drug Screen. Data for the wt2 strain (AID 169);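 note: 0% = growth of vehicle-treated yeast cultures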; conditions: S. cerevisiae wt2 strain growth inhibition, active compounds read high
Outline: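 The panel's yeast strains carry defined changes in DNA repair or cell cycle genes. Each strain is grown with compound, and growth loss is scored relative to vehicle.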

[12] = NCI Yeast Anticancer Drug Screen. Data for the mlh1 strain (AID 171);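 note: 0% = growth of vehicle-treated control cultures of the same strain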; conditions: S. cerevisiae mlh1 strain growth inhibition, active compounds read high
Outline: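 Inhibition values reflect reduced yeast growth in the presence of compound, referenced to vehicle controls, using a strain chosen for its alteration in DNA repair or cell cycle control.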

[13] = NCI Yeast Anticancer Drug Screen. Data for the sgs1 strain (AID 173);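 note: 0% = growth of vehicle-only control cultures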; conditions: S. cerevisiae sgs1 mutant, active compounds read high
Outline: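 Vehicle-treated cultures served as reference for growth inhibition of a yeast strain altered in DNA damage repair or cell cycle control after compound exposure.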

[14] = NCI Yeast Anticancer Drug Screen. Data for the mlh1 rad18 strain (AID 175); conditions: S. cerevisiae mlh1 rad18 strain growth inhibition, active compounds read high
Outline: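 Inhibition values reflect reduced growth of mutant yeast versus vehicle-treated controls following compound exposure; the mutations affect DNA damage repair.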

[15] = NCI Yeast Anticancer Drug Screen. Data for the rad18 strain (AID 177); conditions: S. cerevisiae rad18 mutant growth inhibition, active compounds read high
Outline: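 Steps: expose repair-mutant yeast to compound; measure growth; express as inhibition relative to vehicle control.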

[16] = at 5.0 µM (retest, dose inferred, filed as 0.5)
[17] = at 50.0 µM (retest, dose inferred, filed as 5.0)

Measured: growth inhibition

CCc1nc(N)nc(N)c1-c1ccc(NCCCCCCN)c([N+](=O)[O-])c1
active: [4]; at 50.0 µM 86% | [5]; at 50.0 µM 95.6% | [7]; at 50.0 µM 92.7% | [9]; [17] 83% | [9]; at 50.0 µM 96.2% | [10]; at 50.0 µM 93.5% | [14]; at 50.0 µM 97.2%
inactive: [1]; at 1.2 µM -3% | [1]; at 3.7 µM 0% | [1]; at 11.0 µM 2% | [1]; at 33.0 µM 11% | [1]; at 100.0 µM 32% | [2]; at 1.2 µM -1% | [2]; at 3.7 µM -1% | [2]; at 11.0 µM -1% | [2]; at 33.0 µM -3% | [2]; at 100.0 µM -4% | [3]; at 1.2 µM -6% | [3]; at 3.7 µM -3% | [3]; at 11.0 µM -3% | [3]; at 33.0 µM 1% | [3]; at 100.0 µM 17% | [4]; at 1.2 µM 0% | [4]; at 3.7 µM -2% | [4]; [16] -16% | [4]; at 11.0 µM 11% | [4]; at 33.0 µM 17% | [4]; [17] -4% | [4]; at 100.0 µM 42% | [5]; at 1.2 µM -1% | [5]; at 3.7 µM -4% | [5]; [16] 4% | [5]; at 11.0 µM -4% | [5]; at 33.0 µM -4% | [5]; [17] -10% | [5]; at 100.0 µM 11% | [6]; at 1.2 µM 4% | [6]; at 3.7 µM -4% | [6]; at 11.0 µM -3% | [6]; at 33.0 µM -13% | [6]; at 100.0 µM 0% | [7]; [16] -22% | [7]; [17] -16% | [8]; at 1.2 µM -3% | [8]; at 3.7 µM 1% | [8]; at 11.0 µM -5% | [8]; at 33.0 µM 0% | [8]; at 100.0 µM -5% | [9]; [16] -19% | [10]; at 1.2 µM -7% | [10]; at 3.7 µM -4% | [10]; [16] 11% | [10]; at 11.0 µM 9% | [10]; at 33.0 µM 17% | [10]; [17] -16% | [10]; at 100.0 µM -2% | [11]; at 1.2 µM -1% | [11]; at 3.7 µM 0% | [11]; at 11.0 µM -2% | [11]; at 33.0 µM -3% | [11]; at 100.0 µM -4% | [12]; at 1.2 µM -4% | [12]; at 3.7 µM -1% | [12]; at 11.0 µM 0% | [12]; at 33.0 µM -6% | [12]; at 100.0 µM -5% | [13]; at 1.2 µM -3% | [13]; at 3.7 µM -2% | [13]; at 11.0 µM -3% | [13]; at 33.0 µM -5% | [13]; at 100.0 µM -3% | [14]; [16] -27% | [14]; [17] -34% | [15]; at 1.2 µM -4% | [15]; at 3.7 µM -6% | [15]; at 11.0 µM -5% | [15]; at 33.0 µM -17% | [15]; at 100.0 µM -23%
